# Rows were chosen to be rich in hits. Some 4.8% of all compounds tested hit in one or more screens of this group.
# DAX1 inh-1 – blocks DAX1 repression of SF-1 activated StAR promoter; inhibition, % at 6.8 µM; HEK293T StAR-luciferase reporter, SF-1/DAX-1 repression relief; 370,000 tested, 1.1% active;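 active means inhibition above the mean over all tested compounds plus 3 SD, cut at about 3.6% in these data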;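 further: 0% = DAX-1 cells with DMSO and 100% = cells lacking DAX-1 with DMSO; higher inhibition means more luminescence from relief of DAX-1 repression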
# DAX1 inh-2 – inhibits human nuclear receptor DAX1; HEK293 Gal4-DAX1 luciferase reporter, luminescence; P51843; inhibition, % at 6.75 µM; 340,000 tested, 0.99% active;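 active means inhibition above the mean over all tested compounds plus 3 SD, cut at about 4.2% in these data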;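 further: 0% = DAX1-transfected cells with DMSO and 100% = empty-vector control cells with DMSO; inhibition shows as a rise in luminescence from relieved DAX1 repression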
# Target sequence (P51843 207-470 limits assumed): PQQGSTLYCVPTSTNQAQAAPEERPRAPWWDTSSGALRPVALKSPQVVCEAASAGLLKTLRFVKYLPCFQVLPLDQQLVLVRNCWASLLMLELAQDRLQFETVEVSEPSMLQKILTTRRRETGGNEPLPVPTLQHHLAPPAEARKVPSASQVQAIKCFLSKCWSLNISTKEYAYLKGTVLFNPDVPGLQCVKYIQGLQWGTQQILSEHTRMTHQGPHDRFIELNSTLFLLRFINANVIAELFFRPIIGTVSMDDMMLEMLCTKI
# hgDAF-12 ag – hgDAF-12 agonism, primary luciferase screen. HEK293 GAL4-hgDAF12 UAS-luciferase reporter, agonist luminescence; normalized to butyrate control. activation, % at 6.8 µM. 370,000 tested, 1.8% active. AID 687014;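 active means activation above a cutoff set at the mean of all screened compounds plus 3 SD, cut at about 10% in these data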;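 further: 0% = DMSO wells and 100% = sodium butyrate wells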
# hcDAF12 agonist – activates DAF-12 receptor from parasite H. contortus. HEK293 hcDAF-12 lit1-tk-luc reporter, luminescence; 0% DMSO, 100% Δ7-dafachronic acid. activation, % at 6.8 µM. 370,000 tested, 1.4% active;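 active means activation above the mean of all tested compounds plus 3 SD, cut at about 5.5% in these data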;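 further: 100% = response to 3 µM Δ7-dafachronic acid high control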
# SMARCA2 activ – SMARCA2 function activation, primary screen; 370,000 tested, 1% active; activation, % at 9.1 µM; AID 652017; MG213 cells, MMTV-luciferase reporter, dexamethasone, overnight; in the data active means activation above about 7.8%;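 further: 0% = vehicle wells and 100% = reference activator wells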
# ssDAF-12 act – activators of S. stercoralis DAF-12 nuclear receptor. 370,000 tested, 1% active. activation, % at 6.8 µM. HEK293 ssDAF-12/GRIP1 lit1-tk-luc reporter, luminescence; % of 3 µM dafachronic acid response;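 active means activation above the mean over all tested compounds plus 3 SD, cut at about 0.9% in these data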;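 further: 0% = DMSO-only wells and 100% = 3 µM delta7-dafachronic acid wells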
# DAX1 inh confirm – NR0B1 (human) inhibition, confirmation | inhibition, % at 6.8 µM | 2,400 tested, 87% active | HEK293T StAR-promoter luciferase reporter, SF-1/DAX-1 repression | AID 652134 | shares compounds with DAX1 inh-1;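 active means inhibition above the average of every tested compound plus 3 SD, cut at about 3.8% in these data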;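 further: 0% = DAX-1 cells with DMSO and 100% = no DAX-1 control cells with DMSO; active compounds raise luminescence by relieving repression of the StAR reporter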
# SF1 mutant ctr – counter-screen for DAX1 inhibitors: nonselective inhibitors with SF-1 AF2 mutant; shares compounds with DAX1 inh-1; HEK293 StAR-luciferase, luminescence; inhibition, % at 6.8 µM; 2,400 tested, 78% active;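 active means inhibition above the mean of all tested compounds plus 3 SD, cut at about 3% in these data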;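 further: 0% = DAX-1 transfected cells with DMSO and 100% = cells without DAX-1 with DMSO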
# SMARCA2 conf – confirmation of SMARCA2 (BRM) function activators. 3,500 tested, 30% active. MG213 cells, MMTV-luciferase with dexamethasone, luminescence, overnight; MG213 cells expressing E1A, Rb sequestered; DMSO wells 0%, reference activator 100%. activation, % at 9.1 µM. shares compounds with SMARCA2 activ. AID 652260;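 active means activation above its plate's cutoff, the mean activation of tested wells plus 3 SD, cut at about 7.9% in these data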
# GAL4-VP16 Luc – activates GAL4-VP16 luciferase, flagging SMARCA2 activator hits | shares compounds with SMARCA2 activ | HEK293 GAL4-VP16 pG5luc reporter, luciferase luminescence; scaled: DMSO wells 0%, SAHA wells 100% | activation, % at 9.1 µM | 3,500 tested, 41% active | AID 686939;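 active means activation above the solvent-only control well mean plus 3 SD, averaged across control plates, cut at about 5.2% in these data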
# LXR ag – counter-screen for hcDAF-12 agonists: agonists of human LXR-beta. 3,400 tested, under 10 active. HEK293 Gal4-LXR tk-luc reporter, luminescence, 24 h; normalized: DMSO 0%, positive control 100%. activation, % at 6.8 µM. AID 743027. shares compounds with hcDAF12 agonist;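 active means mean percent activation of the reporter above a cutoff set as the average over tested compounds plus their standard deviation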
# Target sequence (P55055 whole entry, looked up, the tested form may be a part): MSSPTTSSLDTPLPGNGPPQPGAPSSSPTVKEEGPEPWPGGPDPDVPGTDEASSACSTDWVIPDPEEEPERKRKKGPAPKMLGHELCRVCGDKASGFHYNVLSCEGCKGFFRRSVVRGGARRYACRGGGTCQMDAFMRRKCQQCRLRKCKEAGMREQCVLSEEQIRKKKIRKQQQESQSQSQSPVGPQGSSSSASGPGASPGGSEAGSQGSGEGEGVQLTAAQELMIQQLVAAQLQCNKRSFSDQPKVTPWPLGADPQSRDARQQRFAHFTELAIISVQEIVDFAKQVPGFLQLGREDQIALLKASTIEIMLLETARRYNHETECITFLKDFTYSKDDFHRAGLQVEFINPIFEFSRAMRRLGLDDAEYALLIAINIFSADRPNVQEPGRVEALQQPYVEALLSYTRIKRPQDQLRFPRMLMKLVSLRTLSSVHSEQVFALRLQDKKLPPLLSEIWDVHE
# hcDAF12 conf – hcDAF-12 agonism, confirmation assay. shares compounds with hcDAF12 agonist. HEK293 hcDAF-12 lit1-tk-luc reporter, luminescence; % of Δ7-dafachronic acid response. activation, % at 6.8 µM. 3,400 tested, 61% active. AID 743032;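 active means mean activation across triplicate tests above the threshold derived from the earlier primary screen, cut at about 5.5% in these data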;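 further: 0% = DMSO only wells and 100% = 3 µM Δ7-dafachronic acid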
# hgDAF12 ag – hgDAF-12 agonism, confirmation assay; AID 743050; activation, % at 6.8 µM; shares compounds with hgDAF-12 ag; HEK293 GAL4-hgDAF12 luciferase reporter, agonist mode; percent of butyrate response; 3,300 tested, 80% active;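 active means mean activation over triplicate wells above the hit cutoff derived from the earlier primary screen, cut at about 11% in these data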;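 further: 0% = DMSO low control and 100% = 2 mM sodium butyrate high control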
# LXRb DAF12 ctr – activates human LXR-beta, counter-screen for DAF-12 agonists. HEK293 Gal4-LXR luciferase reporter, 24 h. activation, % at 6.8 µM. 3,300 tested, under 10 active. AID 743051. shares compounds with hgDAF-12 ag;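 active means mean activation of the triplicate above a set limit carried over from the primary screen, none filed active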
# * hit, by the source's call; nt = no result shown.
SMILES,DAX1 inh-1,DAX1 inh-2,hgDAF-12 ag,hcDAF12 agonist,SMARCA2 activ,ssDAF-12 act,DAX1 inh confirm,SF1 mutant ctr,hgDAF12 ag,LXRb DAF12 ctr,others
CC(C)c1ccc(NC(=O)c2ccccc2NC(=O)C2CC=CCC2C(=O)O)cc1 (configuration not stated),8.3*,5.5*,15*,3,3,0,3,3.6*,7,0,
O=C(O)c1cc(N/N=C/c2ccc3c(c2)OCCO3)ccc1Cl,4.6*,-4,17*,3,8,0,13*,6.0*,23*,1,
CCCc1cc(C(=O)Nc2ccc(C)cc2)no1,5.2*,1,17*,6.2*,12*,1,8.7*,7.3*,13*,1,SMARCA2 conf=7;GAL4-VP16 Luc=6.9*
Cc1ccsc1/C=N/NC(=O)c1ccc([N+](=O)[O-])cc1,0,1,8,-1,0,-1,nt,nt,nt,nt,
S=C(Nc1cc(Cl)cc(Cl)c1)NC(c1ccccc1)c1ccccc1,nt,nt,-7,-4,nt,-2,nt,nt,nt,nt,
CCOC(=O)[C@]12CCCC=C1N(Cc1ccc(OC)cc1)C(=O)[C@@H]2CC(=O)NCc1cccc(C(F)(F)F)c1,-2,nt,0,-3,-2,-1,nt,nt,nt,nt,
COc1cc(Cl)ccc1OCc1cc(C(=O)N2CCCC(OC)C2)no1 (configuration not stated),8.1*,1,18*,4,2,0,6.6*,4.1*,17*,1,
O=c1c2ccccc2nc2n1CCc1c-2[nH]c2ccccc12,7.8*,4.9*,25*,13*,16*,3.6*,19*,12*,24*,1,SMARCA2 conf=8.4*;GAL4-VP16 Luc=9.3*;LXR ag=2;hcDAF12 conf=14*
CC(=O)C(Sc1nc(N(C)C)nc(N(C)C)n1)C(=O)Nc1ccccc1 (configuration not stated),0,1,0,1,0,-1,nt,nt,nt,nt,
CC(CCc1ccccc1)NC(=O)c1ccc2nc(N3CCOCC3)sc2c1 (configuration not stated),0,1,1,-1,-1,-2,nt,nt,nt,nt,
CCc1ccc(CSc2nccn2-c2ccccc2)cc1,0,0,-2,-2,1,-1,nt,nt,nt,nt,
CC1CC(C)CN(c2oc(Cc3ccccc3)nc2C#N)C1 (configuration not stated),0,-1,-3,-2,-1,-2,nt,nt,nt,nt,
Cc1cc(NC(=O)c2ccccc2)sc1C,4,0,19*,9.9*,19*,0,nt,nt,17*,1,SMARCA2 conf=8;GAL4-VP16 Luc=8.6*;LXR ag=1;hcDAF12 conf=5
Cc1ccc2nc(-c3ccc(F)cc3)c(Cc3ccccc3C(F)(F)F)n2c1,4.7*,nt,14*,5,2,1.7*,2,4.6*,6,0,
NCc1ccc(OCCCN2CCC(C(O)(C3=CCCC3)c3ccccc3)CC2)cc1 (configuration not stated),1,nt,-2,0,8,0,nt,nt,nt,nt,
CCN(CC)CCn1c(=N)n(CC(=O)c2ccc(Br)s2)c2ccccc21,1,nt,-1,5,-1,0,nt,nt,nt,nt,
Cc1ccc(-n2c(SCC(=O)NN=Cc3ccc(-c4ccccc4)cc3)nnc2-c2ccccc2)cc1,-1,nt,-2,1,-2,-1,nt,nt,nt,nt,
O=C(COc1ccccc1[N+](=O)[O-])Nc1ccc2c(c1)OCO2,6.7*,3,15*,9.2*,7,0,6.8*,4.1*,12*,1,LXR ag=1;hcDAF12 conf=5.8*
O=[N+]([O-])c1cc(Cl)ccc1-c1nc(-c2ccccc2)no1,4.7*,4.5*,25*,11*,1,4.0*,14*,7.7*,18*,1,LXR ag=2;hcDAF12 conf=9.9*
CCCCNC(=O)OCCCN1CCC2(CCC(c3ccccc3)CC2)C1 (configuration not stated),1,nt,8,0,-4,-1,nt,nt,nt,nt,
CC(C)(N[C@@H](Cc1ccccc1)C(=O)NCC(c1ccccc1)c1ccccc1)C(=O)NC1CCCCC1,nt,nt,1,0,nt,-2,nt,nt,nt,nt,
CCc1ccc(NC(=O)c2cc(C)on2)cc1,5.8*,1,13*,7.8*,3,-1,11*,4.9*,13*,1,LXR ag=1;hcDAF12 conf=6.8*
O=C(Nc1nc2cc3c(cc2s1)OCO3)C1CCCCC1,12*,1,14*,9.8*,2,0,15*,7.7*,16*,1,LXR ag=1;hcDAF12 conf=5
Cc1cccc(C)c1-n1nnnc1C1(C)CN(S(C)(=O)=O)CC(=O)N1Cc1ccc(F)cc1 (configuration not stated),-1,nt,0,-2,0,-1,nt,nt,nt,nt,
N=c1n(CC(=O)c2ccc(Br)s2)c2ccccc2n1Cc1ccccc1,0,-1,-2,-1,8.2*,-1,nt,nt,nt,nt,SMARCA2 conf=23*;GAL4-VP16 Luc=2
Nc1c(C(=O)N2CCCC2)sc2nc3c(cc12)CCCCCC3,3,2,7,3,2,-1,nt,nt,nt,nt,
Cc1ccnc(NC(=O)c2ccc3c(c2)OCO3)c1,4.9*,-1,18*,6.3*,7,-1,7.0*,3.7*,11*,1,
COc1cc(NC(=O)C2C3C=CC(C3)C2C(=O)O)ccc1NC(=O)c1ccccc1 (configuration not stated),0,0,-2,-3,-1,-1,nt,nt,nt,nt,
Cc1ccc(-c2nc(Nc3ccccc3)n[nH]2)cc1,6.2*,2,14*,12*,5,1.4*,23*,11*,22*,1,LXR ag=2;hcDAF12 conf=13*

# Bioassay records: PubChem BioAssay, The Scripps Research Institute Molecular Screening Center
